Among all 350,000 compounds or so, about 450 (0.13%) were called active. How the calls were made is not given here. A selection follows. Entries with a potency or affinity are not part of this list.

A short description of the test: inhibitors of VEEV TC-83 cytopathic effect, confirmation, Vero cells (AID 588727). The note with it: VEEV TC-83 cytopathic effect inhibition, at 20 µM. Background: Protection from cytopathic effect is a common read-out in antiviral testing.
Setting [1] is: stronger effect = higher value unless noted.
The mark [2] stands for this setting: measured here: 10K pilot screen inhibition, stronger effect = higher value.

As for `Cc1ccc2sc(NNC(=O)C3=COCCO3)nc2c1C`, the inhibition under setting [1] is 2.26% (inactive). Turning to `CN(C)/C=C/C(=O)c1ccccc1OCc1cnc(Cl)s1`, the inhibition result under setting [1] was “inactive”.

For `CC(C)(C)OC(=O)N1CCN(C(=O)c2[nH]cnc2C(=O)N[C@@H](Cc2ccccc2)C(=O)OCc2ccccc2)CC1`, the inhibition under setting [1] is 2.09% (inactive). On to `CC(C)(C)OC(=O)[C@H](Cc1ccccc1)NC(=O)c1nc[nH]c1C(=O)N1CCN(c2ccccc2)CC1`, for which the inhibition under setting [1] is 5.56% (inactive). In the case of `O=C(CSc1ncn[nH]1)N/N=C/c1ccc(Br)cc1`, the inhibition under setting [1] was 0.58% (inactive). The same measure, in the same setting: to `Cc1ccccc1NC(=O)COC(=O)C1C2CC3OC(=O)C1C3C2` (stereo unspecified) belongs 0.18% (inactive); to `Cc1nc2c(c(=O)n1CCC1=CCCCC1)c1nc3ccccc3nc1n2/N=C/c1ccccc1`, “inactive”; to `Cc1onc(-c2ccccc2)c1-c1nnc(CN2CCN(S(=O)(=O)c3ccccc3F)CC2)o1`, 7.39% (inactive). Consider `Cc1ccc(C(=O)NCC(=O)Nc2ncccc2C)s1`, for which, under setting [1], the inhibition result is “inactive”. As to `COc1ccc(C(=O)NC(=O)Nc2ncccc2C)cc1`, the inhibition under setting [1] was 3.84% (inactive). For the molecule `CCCCc1nc2sc3c(c2c(=O)n1NC(=O)c1ccco1)CC(C)(C)OC3`, under setting [1], the inhibition was 0.57% (inactive). For `OCCNC(=S)NCc1ccccc1`, the inhibition under setting [1] was 0.77% (inactive). Turning to `O=C(NCC(=O)N(c1cccc(F)c1)C(C(=O)NC1CCCC1)c1cccnc1)c1cccs1` (stereo unspecified), the inhibition result under setting [1] is “inactive”.

Turning to `O=C(C1CCCCC1)N(Cc1nc2sc3c(c2c(=O)[nH]1)CCCC3)Cc1cccs1`, under setting [1], the inhibition is 2.95% (inactive). On to `Cc1sc2nc(CN(C(=O)c3cccs3)C3CCCC3)[nH]c(=O)c2c1C`, for which the inhibition under setting [1] is 5.66% (inactive). Regarding `Cc1n[nH]c(=S)n1/N=C/c1ccc(-c2ccccc2[N+](=O)[O-])o1`, the inhibition under setting [1] was 2.62% (inactive).

Regarding `S=c1[nH]nc(-c2ccccn2)n1/N=C/c1ccc(-c2ccccc2Cl)o1`, the inhibition under setting [1] was 24.7% (inactive).

With `Cc1ccc(-c2ccc(/C=N\n3cnnc3)o2)c(Br)c1`, the inhibition under setting [1] was 1.33% (inactive). Still for that read-out and setting: the value for `S=c1[nH]nc(-c2cccc(Cl)c2)n1/N=C/c1ccc(-c2ccccc2Br)o1` was 23.7% (inactive); that for `Cc1nnc(C)n1/N=C/c1ccc(-c2ccccc2Cl)o1` was “inactive”. As for `Clc1ccccc1-c1ccc(/C=N/n2cnnc2)o1`, under setting [1], the inhibition is 1.39% (inactive). `COc1ccc(CNC(=O)CNC(C)c2ccc(F)cc2)cc1` (stereo unspecified): the inhibition result under setting [1] is “inactive”. For `O=C(Cn1nc(Cc2cccnc2)c2ccccc2c1=O)NCc1ccc(F)cc1`, under setting [1], the inhibition was 0% [measured here: 10K pilot screen inhibition, stronger effect = higher value] and the molecule was classed as inactive. For the molecule `Cc1ccc(NC(=O)CSc2ncn[nH]2)cc1S(=O)(=O)N1CCOCC1`, under setting [1], the inhibition was 0.49% (inactive). In the case of `O=C(CNS(=O)(=O)c1ccccc1)OCc1cccc([N+](=O)[O-])c1`, the inhibition under setting [1] was 6.33% (inactive). On the same count and under the same terms, the value for `CN1CCN(c2nc3c(c(=O)[nH]c(=O)n3C)n2CCOc2ccccc2)CC1` was 1.82% (inactive). For `COC(=O)C(NC(=O)CCC(=O)N[C@@H](C(=O)OC)c1ccccc1)c1ccccc1` (stereo partly specified), the inhibition under setting [1] is 0.43% (inactive). Take `O=C(Nc1ccccc1Cl)OC1CCCCC1`: the inhibition under setting [1] was 0.52% (inactive).

For `Cc1c(C(=O)N(C)Cc2ccc(OC(F)F)cc2)oc2ccccc12`, the inhibition entry under setting [1] is “inactive”. On the same count and under the same terms, the value for `Cn1c(=O)c2c(nc(N/N=C/c3c(O)n(C4CCCCC4)c(=S)[nH]c3=O)n2C)n(C)c1=O` was 0.22% (inactive). Turning to `C/C(=N\NC(=O)c1ccncc1)c1c(O)n(Cc2ccccc2)c(=O)[nH]c1=O`, the inhibition under setting [1] was 2.16% (inactive). In the case of `CNc1ccc(Br)cc(C(=O)/C=C/c2ccc(OC)cc2)c1=O`, under setting [1], the inhibition was 7.55% (inactive).

`CNc1ccc(Br)cc(C(=O)/C=C/c2ccc(OC)cc2OC)c1=O`: the inhibition was 1.14% (inactive) (stronger effect = higher value) and 6.96% under setting [2].

Regarding `CNc1ccc(Br)cc(C(=O)/C=C/c2ccc3c(c2)OCO3)c1=O`, the inhibition was 7.74% (inactive) (stronger effect = higher value) and 6.21% under setting [2]. On to `CNc1ccc(Br)cc(C(=O)/C=C/c2cccc(OC)c2OC)c1=O`, for which, under setting [1], the inhibition is 13.1% (inactive). On to `CNc1nc(C)c(C#N)c(-c2ccccc2)c1C(C)=O`, for which the inhibition under setting [1] was 0.76% (inactive). The same measure, in the same setting: to `CC[C@]12c3[nH]c4ccccc4c3CCN1C(=O)C(CC(=O)NCCC1=CCCCC1)C[C@@H]2C(=O)N1CCN(C(=O)c2ccco2)CC1` (stereo partly specified) belongs “inactive”; to `CC(C)c1c(C(=O)N/N=C/c2ccc(OCc3ccccc3)cc2)nnn1-c1nonc1N`, 2.29% (inactive).

`FC(F)(F)c1cccc(Cc2noc(CN(Cc3ccccn3)CC3CCCO3)n2)c1` (stereo unspecified): the inhibition under setting [1] was 6.18% (inactive). Still for that read-out and setting: to `CCc1ccccc1NC(=O)C1=CN2CCS(=O)(=O)N=C2C=C1` belongs 4.92% (inactive); to `COC(=O)c1ccc(CSc2ccccc2NC(=S)Nc2cccc(SC)c2)o1`, 5.66% (inactive); to `COC(=O)[C@@H](Cc1ccccc1)NC(=O)CC[C@H]1O[C@@H](n2cc(C)c(=O)[nH]c2=O)C[C@@H]1O`, “inactive”. Still for that read-out and setting: to `Cc1sc2nc(SCC(=O)c3cccs3)n(Cc3ccco3)c(=O)c2c1C` belongs 0.85% (inactive). In the case of `C=CCn1c(SCC(=O)c2cccs2)nc2sc(C)cc2c1=O`, the inhibition under setting [1] is 5.28% (inactive). Turning to `CCOCCCNC(=O)c1cn(C)c(=O)c2cc(OC)c(OC)cc12`, the inhibition under setting [1] was 2.15% (inactive). In the case of `c1ccc(C(c2c[nH]c3ccccc23)c2c[nH]c3ccccc23)nc1`, the inhibition under setting [1] was 6.07% (inactive). As to `CCOC(=O)c1c(-c2cccc(C)c2)csc1NC(=O)C1CC=CCC1C(=O)O` (stereo unspecified), the inhibition under setting [1] was 1.95% (inactive). Turning to `COC(=O)c1c(-c2ccccc2)noc1C`, the inhibition result under setting [1] is “inactive”. Turning to `CCOCc1nnc(NC(=O)c2c(-c3ccccc3)noc2C)s1`, under setting [1], the inhibition is 2.18% (inactive). On to `CCOC(=O)c1c(-c2ccc(F)cc2)csc1NC(=O)c1c(-c2ccccc2)noc1C`, for which the inhibition under setting [1] was 9.91% (inactive).

With `COC(=O)c1sccc1NC(=O)c1c(-c2ccccc2)noc1C`, the inhibition under setting [1] was 0.71% (inactive). As to `CCC(CC)c1nnc(NC(=O)c2c(-c3ccccc3)noc2C)s1`, the inhibition entry under setting [1] is “inactive”. For the molecule `Cn1c(=O)c2c(nc(OCc3cccnc3)n2Cc2c(F)cccc2Cl)n(C)c1=O`, under setting [1], the inhibition result is “inactive”. Same read-out and setting: the value for `Cc1ccc(NC(=O)C2CC(=O)N(c3ccc4c(c3)OCCO4)C2)nc1` (stereo unspecified) was 0.81% (inactive); that for `COc1ccc(NC(=O)c2cc(S(=O)(=O)Nc3ccc(OC)cc3)cs2)cc1` was 1.17% (inactive). Regarding `O=C1CCc2cc(S(=O)(=O)N3CCC(C(=O)NC4CCCCCCC4)CC3)ccc2N1`, under setting [1], the inhibition is 0.11% (inactive).

As for `CC1CCCCN1C(=O)CSc1nc(N)cc(=O)[nH]1` (stereo unspecified), the inhibition under setting [1] is 0.79% (inactive). Regarding `COC(=O)Cc1ccc(NC(=S)NCCSc2ccc(C)cc2)cc1`, under setting [1], the inhibition was 0.04% (inactive). With `CCOC(=O)c1cnc(N2CCOCC2)[nH]c1=O`, the inhibition result under setting [1] is “inactive”. In the case of `O=c1ccc(Cl)cn1Cc1ccccc1F`, the inhibition under setting [1] is 0.68% (inactive). Regarding `CCCNC(=O)CSc1nnc(NC(=O)C2CC(=O)N(c3ccccc3OC)C2)s1` (stereo unspecified), the inhibition under setting [1] was 0.13% (inactive). Turning to `Nc1nc(NCCO)nc(NC2CCCCC2)c1[N+](=O)[O-]`, the inhibition under setting [1] is 3.17% (inactive). As to `CN(C)CCCNc1nc(N)c([N+](=O)[O-])c(NC2CCCCC2)n1`, the inhibition under setting [1] was 1.04% (inactive). As for `OCC1CCCCN1C(=S)NCc1ccco1` (stereo unspecified), the inhibition under setting [1] is 2.33% (inactive).

Regarding `O=C(NNC(=O)c1ccc2ccccc2c1)c1cccc(F)c1`, the inhibition under setting [1] is 0.5% (inactive).

As to `COc1ccccc1NS(=O)(=O)c1ccc(C(=O)N2CCN(c3ccccn3)CC2)cc1`, the inhibition under setting [1] was 12.1% (inactive). Same read-out and setting: the value for `COc1cc2cc(CN(CCO)S(=O)(=O)c3ccccc3)c(=O)[nH]c2cc1OC` was 2.19% (inactive). On to `CCOC(=O)C(CC)n1cnc2sc3c(c2c1=O)CCC3` (stereo unspecified), for which the inhibition under setting [1] was 2.46% (inactive).

In the case of `COc1ccc(/C=C/C(=O)c2cc(Cl)cc(Cl)c2O)c(OC)c1`, the inhibition under setting [1] was 0.43% (inactive). As for `CCNc1ccc(Br)cc(C(=O)/C=C/c2ccccc2Cl)c1=O`, under setting [1], the inhibition is 2.29% (inactive). As to `CN(C)/C=C/C(=O)/C=C/c1ccc(Cl)cc1Cl`, under setting [1], the inhibition result was “inactive”. Consider `CCc1ccc(/C=C/C(=O)c2cc(Br)ccc(=O)c2O)cc1`, for which, under setting [1], the inhibition is 2.12% (inactive). For `CC(=O)Nc1ccc(S(=O)(=O)Nc2ccc3c(c2)OCO3)cc1`, the inhibition result under setting [1] is “inactive”. On to `Cc1ccc(-c2cc(C(=O)NCCCn3ccnc3)c3ccccc3n2)s1`, for which the inhibition under setting [1] is 10.3% (inactive). For `CC(OC(=O)Cn1cnc2ccccc2c1=O)C(=O)N(C)c1ccccc1` (stereo unspecified), the inhibition under setting [1] is 1.86% (inactive).

As for `Cc1cc(SCC(=O)c2cc3ccccc3o2)nc2ccccc12`, the inhibition entry under setting [1] is “inactive”.

As to `COc1ccc(NC(=O)CSc2nc3ccccc3c(=O)n2CCC(=O)N2CCCCC2)cc1`, the inhibition under setting [1] was 10.7% (inactive). Turning to `CCN(C(=O)c1cccc(Br)c1)c1ccccc1`, under setting [1], the inhibition was 1.28% (inactive).

In the case of `CCn1c(-c2nonc2NC(=O)c2ccccc2)nc2ccccc21`, the inhibition entry under setting [1] is “inactive”.

On to `CCC(=O)Nc1nonc1-c1nc2ccccc2n1CC(C)C`, for which, under setting [1], the inhibition is 0.38% (inactive). On the same count and under the same terms, the value for `N#CCCn1c(-c2nonc2NC(=O)c2ccccc2Cl)nc2ccccc21` was “inactive”. `CC(=O)Nc1nonc1-c1nc2ccccc2n1CCC(C)C`: the inhibition under setting [1] is 2.19% (inactive). For `CCOc1ccccc1Nc1ccnc2cc(Cl)ccc12`, the inhibition under setting [1] was 0.76% (inactive). For the molecule `C=C1CCN([C@@H](Cc2ccccc2)C(=O)NC2CCN(Cc3ccccc3)CC2)S(=O)(=O)c2ccccc21`, under setting [1], the inhibition result is “inactive”. As to `CCCN1C2CCCC1CC(NC(=O)c1ccc(Br)cc1)C2` (stereo unspecified), under setting [1], the inhibition is 0.23% (inactive). As for `CCN(CC)S(=O)(=O)c1ccc(Cl)c(C(=O)OCC(=O)c2c(N)n(C)c(=O)n(C)c2=O)c1`, under setting [1], the inhibition is 2.96% (inactive).

For the molecule `COCCCNC(=O)c1cc(C(=O)Cc2ccccc2)c[nH]1`, under setting [1], the inhibition was 0.38% (inactive). On to `O=C(CCn1c(=S)oc2ccccc21)Nc1cccc(O)c1`, for which the inhibition under setting [1] is 1.38% (inactive). Turning to `COc1ccc(C2c3[nH]c4ccccc4c3CCN2C(=O)c2ccc(=O)n(C)n2)c(F)c1` (stereo unspecified), the inhibition under setting [1] is 1.1% (inactive).

On to `COc1ccc(C2c3[nH]c4ccccc4c3CCN2C(=O)c2cn3ccccc3n2)c(F)c1` (stereo unspecified), for which, under setting [1], the inhibition was 8.94% (inactive). As to `CCC(CC)c1nc(C(N)=O)c2[nH]c(=O)n(-c3ccc(OC)c(OC)c3)c2n1`, the inhibition under setting [1] is 1.45% (inactive). Consider `NNc1nc(-c2ccccc2)cc(-c2ccc(Br)cc2)n1`, for which the inhibition under setting [1] was 7.9% (inactive). Regarding `CN1OC[C@@H]2CN(C(=O)C(C)(C)C)[C@H](c3cccc(Br)c3)C[C@@H]21`, the inhibition result under setting [1] was “inactive”.

One may read the inhibition as how much of the control response was suppressed.

(Values after PubChem BioAssay AID588727 (Southern Research Specialized Biocontainment Screening …, 2011).)
